Compound activity as filed in PubChem.
Efflux pump inh: blocks antifungal efflux pumps in multiplex yeast assay; inhibition, % at 10 µM; AID 485275; hit rate 0.44% among 330,000; S. cerevisiae Candida pump triplex, Nile Red efflux;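 active = plate passing quality check with inhibition over a set limit, or well fluorescence over plate mean plus 4 SD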;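 also: Nile Red retained in pooled yeast measured as flow cytometry median fluorescence; 0% = buffer negative control and 100% = Enniatin B positive control; higher means more Nile Red kept so more efflux inhibition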
sPLA2-III inh: Blocks human group III sPLA2 activity. Q9NZ20. QFRET BODIPY PC-A2 liposome hydrolysis, fluorescence. inhibition, % at 12.2 µM. hit rate 0.56% among 370,000;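 active = inhibition above mean plus 3 SD of compounds lying within the high and low control bounds, cut at about 19% in these data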;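 also: 0% = median of test compound wells and 100% = no enzyme DMSO wells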
Target sequence (Q9NZ20 whole entry, looked up): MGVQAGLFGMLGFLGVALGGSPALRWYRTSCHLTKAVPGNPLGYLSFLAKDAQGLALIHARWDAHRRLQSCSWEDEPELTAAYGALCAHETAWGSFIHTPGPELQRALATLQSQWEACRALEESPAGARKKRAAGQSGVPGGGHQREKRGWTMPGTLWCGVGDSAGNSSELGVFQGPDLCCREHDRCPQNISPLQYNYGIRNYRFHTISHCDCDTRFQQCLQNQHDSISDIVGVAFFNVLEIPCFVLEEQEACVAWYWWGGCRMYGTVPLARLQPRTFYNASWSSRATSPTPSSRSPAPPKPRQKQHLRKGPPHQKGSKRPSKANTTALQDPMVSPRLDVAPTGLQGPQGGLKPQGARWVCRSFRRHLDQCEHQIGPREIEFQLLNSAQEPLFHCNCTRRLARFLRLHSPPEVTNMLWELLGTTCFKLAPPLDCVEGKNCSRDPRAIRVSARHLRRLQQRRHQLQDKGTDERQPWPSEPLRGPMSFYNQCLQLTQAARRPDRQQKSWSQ
SUMO Mot1 rescue: inhibitors of SUMOylation pathway: yeast Mot1-301 growth rescue; growth rescue, % at 18.8 µM; hit rate 1% among 320,000; S. cerevisiae Mot1-301 growth rescue, ATP luminescence, 38.5C; percent above DMSO median, 100 means doubled;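 active = every valid replicate shows activation above 250% relative to neutral control wells; inactive = the rest, any valid replicate at or below 250%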;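 also: OY570 slx delta 5 strain wells were the positive control but not used for scaling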
SKN-1 block: inhibitors of C. elegans SKN-1. C. elegans VP596 Pgst-4::GFP/RFP ratio, acrylamide-induced, 24 h. inhibition, % at 21.8 µM. hit rate 0.49% among 360,000;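 active = interference check ratio from 0.5 to 1.5 plus GFP to RFP signal ratio inhibition reaching or exceeding a fixed threshold, cut at about 30% in these data, passing the limit was not always enough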
* hit, by the source's call; nt = no result given; ! = not active in a repeat. This is a sample that favours compounds with a hit; in the whole collection about 2.2% have one here.

SMILES	Efflux pump inh	sPLA2-III inh	SUMO Mot1 rescue	SKN-1 block
COCc1[nH]nc2c1C(c1cccc(C(F)(F)F)c1)N(c1ccccc1)C2=O (centres undefined)	nt	-3.4	nt	nt
Cc1cccc(NC(=O)NCCN2CCCCC2)c1	0.0	4.1	86.6	38.4*
C#Cc1cccc(-n2nnc(C(=O)OC)c2-c2ccccc2)c1	0.5	-2.1	51.6	38.1*
COc1ccc(/C=N\NC(=O)c2cc(O)c(O)c(O)c2)cc1COc1ccc(C(=O)OCC(C)C)cc1	0.6	25.1*	-15.9	1.5
CC(C)C(=O)N1CCN(c2nc3ccc(Cl)cc3s2)CC1	0.1	1.2	-7.5	22.8
COCCCNc1ccn2nc(-c3ccccc3)cc2n1	nt	-7.1	nt	5.7
O=C1CC(/C=C/c2ccc(Cl)cc2)=Nc2ccccc2N1	0.5	-11.0	568.1*	14.2
COc1ccc(C(=O)NC2CCCN(Cc3ccc(Cl)cc3)C2)c(OC)c1 (centres undefined)	-0.1	-15.3	-14.7	-2.5
CC(C)c1ccc(OCCCCN2CCCCC2)cc1	0.0	4.9	351.6*	2.5
O=C(Nc1ccccc1C(F)(F)F)N1CCC(N2CCCCC2)CC1	0.0	-6.8	295.6*	19.8
O=C(CSc1nnc(CN2CCOCC2)n1-c1ccc(Cl)cc1)N1CCc2ccccc21	0.1	-5.7	1.1	42.4*
CCCCCCCCCCCCCCCC[n+]1cccc2ccccc21	1.1*	-2.3	-46.9	53.2*
COc1ccc(CNc2cc(NCCCO)c([N+](=O)[O-])c3nonc23)cc1	0.0	-4.5	169.6	7.7
COc1cc(C=C(c2nc3ccccc3s2)c2nc3ccccc3s2)ccc1O	0.0	-46.1	-14.3	-5.1
O=C(NNS(=O)(=O)c1ccccc1)Nc1ccc(F)cc1	0.0	2.5	216.9	9.8
c1ccc(Cc2cnc(N3CCN(Cc4csc5ccccc45)CC3)nc2)cc1	nt	-14.9	nt	nt
CN[C@H](CC(=O)O)C(=O)O	0.0	2.8	306.7*	10.2
COc1ccc(NS(=O)(=O)c2ccc(C(=O)N3CCC(C)CC3)cc2)cc1	0.2	-16.2	7.0	6.8
C[N+]1(C)CCC(OC(=O)C(O)(c2ccccc2)C2CCCC2)C1 (centres undefined)	0.0	11.8	373.1*	0.6
NS(=O)(=O)c1cc2c(cc1Cl)NC(C1C[C@H]3C=C[C@@H]1C3)NS2(=O)=O (some centres undefined)	0.0	-1.1	562.8*!	-4.9
Cc1c(C(C)c2ccccc2O)c2ccccc2n1C (centres undefined)	nt	3.3	nt	nt
O=C(COC(=O)C1CCC1)Nc1ccc(Cl)cn1	0.4	9.0	17.0	-4.1
COC(=O)[C@]12C[C@H](CC(=O)N3CCN(C(=O)c4ccco4)CC3)C(=O)N(Cc3ccccc3)C1=C[C@H](C(C)C)O[C@@H]2C1CC1	nt	0.2	nt	nt
OCCN(CCO)c1ccc(C(c2ccccc2Cl)c2ccc(N(CCO)CCO)cc2Cl)c(Cl)c1	-0.1	nt	72.8	36.4*
c1ccc(C2=NN(c3ccccc3)CC2)cc1	0.1	-9.6	148.7	9.8
SMILES	Efflux pump inh	sPLA2-III inh	SUMO Mot1 rescue	SKN-1 block
CC(=O)N1CCc2cc(S(=O)(=O)Nc3ccc(C)cc3C)ccc21	0.0	2.0	-13.5	7.8
COc1ccc(C(CCNCc2ccc(OC(C)C)cc2)c2ccccc2OC)cc1 (centres undefined)	0.0	-4.7	-15.1	6.4
Clc1ccc(-c2nnc(-c3cccnc3)o2)cc1	-0.1	2.6	-15.0	40.5*
c1ccc(C2(Cn3ccc4ccccc43)OCCO2)cc1	0.1	1.6	-17.1	43.9*
Cc1ccc(CCNc2ncnc(Cl)c2N)cc1	nt	-0.2	nt	10.2
CCc1ccc(C(=O)Nc2ccc3nc(C)ccc3c2)cc1	0.1	9.3	31.3	44.0*
Cc1ccc(NC(=S)c2ccccc2)cc1	0.4	2.4	323.6*	25.8
CC(C)c1nnc(NC(=O)COc2ccc3c(c2)OCO3)s1	0.1	0.4	-1.1	-3.2
CN1CCN(C(=O)C2Cc3c(-c4ccc5c(c4)OCO5)ccnc3O2)CC1 (centres undefined)	nt	7.8	nt	-3.7
CCc1cccc(C)c1NC(=S)NCc1ccc2c(c1)cc(C)n2C	0.1	15.2	4.7	97.3*
O=C(NCc1ccco1)C1CC(=O)N(c2cccc(Cl)c2)C1 (centres undefined)	0.0	-4.6	-17.1	-4.8
Cc1ccc2c(c1)N(CC(=O)NC1CCCC1)C(=O)C(C)O2 (centres undefined)	0.0	1.3	-7.0	15.8
Cc1cc(SCC(=O)N/N=C/c2ccc(O)c(O)c2O)c(C)cc1Br	-0.1	31.6*	15.1	16.2
COC(=O)[C@@H](NC(=O)NCc1cccs1)C(C)C	-0.3	-1.7	-26.7	4.3
Cn1nccc1-c1ccc(C(=O)Nc2cccc(NS(C)(=O)=O)c2)c2occc12	nt	4.0	nt	37.0*
CCN(CC)S(=O)(=O)c1cccc(NC(=O)C2CC(=O)N(c3ccc4c(c3)OCCO4)C2)c1 (centres undefined)	-0.2	-14.4	-11.3	14.4
Cc1ccc(-c2nnc(SCC(=O)Nc3ccc(F)cc3F)n2Cc2ccco2)cc1	nt	7.1	nt	nt
COc1cccc(N2CC(=O)N(NC(=O)c3sc4nc(C)cc(C)c4c3N)CC2=O)c1	-0.2	2.4	0.3	-1.1
O=C1C2C3C=CC(CO)(O3)C2C(=O)N1c1ccc(-c2ccccc2)cc1 (centres undefined)	1.7*	nt	324.4*	nt
Cc1noc(C)c1COc1ccc(C(=O)OCC(=O)Nc2cccc(S(=O)(=O)N3CCOCC3)c2)cc1	-0.3	-36.7	10.2	5.1
CC(=O)NC(=S)Nc1ccc(NC(=S)NC(=O)/C=C/c2ccco2)cc1	-0.2	1.9	0.8	-17.3
c1ccc(COc2ccc(OCCN3CCCCC3)cc2)cc1	0.1	-11.6	445.5*	14.8
Cc1ccc(NC(=O)COC(=O)Cc2cccs2)cc1S(=O)(=O)N1CCOCC1	0.0	-14.9	11.7	8.8
CN1C(=O)c2cccc(N(C)C)c2C1=O	0.0	9.1	-8.8	10.5
CCCCCOc1ccccc1C(=O)NCCC(=O)O	0.0	1.9	-10.1	38.2*
SMILES	Efflux pump inh	sPLA2-III inh	SUMO Mot1 rescue	SKN-1 block
Nc1c(Cl)cc(-c2cn(CCC(=O)O)c(-c3ccncc3)n2)cc1Cl	0.0	3.6	72.9	-11.7
COC(=O)c1[nH]c2ccccc2c1NC(=O)C(C)N1CCOCC1 (centres undefined)	-0.1	7.6	5.3	38.3*
O=C(COC(=O)C1=COCCO1)Nc1ccc(F)c(F)c1	-0.4	-0.7	608.6*	-5.1
CCOc1ccc2nc(NC(=O)CN3CCC(n4nnc5cc(C(F)(F)F)ccc54)CC3)sc2c1	0.1	5.6	-12.1	38.5*
Oc1[nH]c(N=C2N=c3ccccc3=N2)c2ccccc12	0.0	9.7	293.3*	22.3
CN(C)CCNC(=O)c1ccc2c(c1)NC(=O)c1ccccc1S2	0.0	-7.5	335.7*	10.8
O=C(Sc1ccc(Cl)cc1)c1ccccn1	0.0	7.0	79.3	55.4*
CC(C)(O)c1cc2ccc(C#CCCN3C(=O)c4ccccc4C3=O)cc2c(=O)o1	0.2	7.8	11.5	-6.2
OCCNCCCCSc1ccc(Cl)cc1	-0.1	0.0	12.3	-9.3
CCCCC(=O)/C=C/n1c(=S)oc2ccccc21	-0.1	10.3	37.0	38.9*
